In PubChem BioAssay AID588342 (National Center for Advancing Translational Sciences (NCATS), 2011):
Several values for one entry are separate records, joined by “and”; a condition that tells them apart may be missing. Identical values can stand only once. About 25,000 (6.9%) of roughly 360,000 compounds were called active. Another 9% or so got no clear call; they are omitted. Calls follow the shape of the dose curve; as a rule, active = well fitted inhibition curve with a large enough effect; inconclusive = small, poorly fitted or top-dose-only effect; inactive = flat fitted curve, though single readings scatter. For the sample, actives were picked, then their nearest neighbours and some compounds at random. Where a structure was tested more than once in an assay, its records may differ in their call.

target: Luciferin 4-monooxygenase (Photinus pyralis) (UniProt P08659); test: qHTS profiling assay for firefly luciferase inhibitor/activator using purifed enzyme and Km concentrations of substrates (counterscreen for miR-21 project); conditions: purified FLuc, luminescence inhibition; series mostly up to 57.5 µM; activity change, negative = inhibition: at the top concentration; also: nearly all actives have a fitted effect of over 55% in size;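 as to activity change, negative = inhibition: plate controls were vehicle for no effect and reference inhibitor for full effect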
Sequence (P08659 whole entry, looked up): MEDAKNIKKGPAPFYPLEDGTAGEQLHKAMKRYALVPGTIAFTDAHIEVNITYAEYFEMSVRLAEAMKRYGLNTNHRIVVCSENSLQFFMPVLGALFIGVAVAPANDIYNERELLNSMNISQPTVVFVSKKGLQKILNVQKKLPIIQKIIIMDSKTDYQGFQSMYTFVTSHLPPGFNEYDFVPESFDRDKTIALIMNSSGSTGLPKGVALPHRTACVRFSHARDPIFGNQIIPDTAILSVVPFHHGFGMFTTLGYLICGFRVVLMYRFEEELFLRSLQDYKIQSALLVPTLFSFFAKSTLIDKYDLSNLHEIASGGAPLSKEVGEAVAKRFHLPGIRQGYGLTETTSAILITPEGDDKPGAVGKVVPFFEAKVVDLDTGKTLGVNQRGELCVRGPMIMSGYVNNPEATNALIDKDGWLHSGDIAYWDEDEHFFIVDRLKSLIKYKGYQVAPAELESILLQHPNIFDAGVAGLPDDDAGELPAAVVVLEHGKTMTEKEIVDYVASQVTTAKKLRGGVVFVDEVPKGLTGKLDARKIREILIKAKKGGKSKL
Procedure, shortened: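 Purified P. pyralis luciferase, 10 nM final, with Km-level 10 uM D-luciferin and 10 uM ATP in 50 mM Tris acetate pH 7.5, 10 mM Mg acetate, 0.01% Tween-20, 0.05% BSA; 6-point qHTS titration about 60 µM downward; luminescence read.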
Potency is read from the fitted curve at half-maximal effect.

Structure (SMILES) | activity change, negative = inhibition | Potency
Nc1nonc1-n1nnc(C(=O)N/N=C/c2c[nH]c3ccccc23)c1-c1ccccc1 | -1.39% (inactive) | 
CC1(C)NC(=O)N(CC(=O)N2CCN(S(=O)(=O)c3ccccc3F)CC2)C1=O | 3.62% (inactive) | 
Cc1ccc(C(=O)Nc2nc(N)n(-c3ccccc3)n2)cc1 |  | 23.9 µM (active)
O=C(c1ccc2c(c1)N(Cc1ccccc1)C(=O)c1ccccc1S2(=O)=O)N1CCCC1 | -5.91% (inactive) | 
COC(=O)c1ccc(/C=N/NC(=O)C(=O)N2CCCCCC2)cc1 | -1.34% (inactive) | 
Cc1ccc(OCC(=O)OCc2cc(=O)n3nc(C4CC4)sc3n2)cc1C | -5.73% (inactive) | 
CN(C)c1ccc(/C=N/NC(=O)c2ccc(Cn3cc(Br)cn3)o2)cc1 |  | 9.53 µM (active)
CCCc1cc(=O)oc2c(C)c(OCC(=O)NCc3ccccn3)ccc12 | -0.539% (inactive) | 
COc1ccc(-c2nn(-c3ccccc3)cc2/C=C2/SC(=S)N(CCCC(=O)O)C2=O)c(C)c1 | -4.65% (inactive) | 
COc1ccc(C(=O)Nc2nncs2)c(OC)c1 |  | 8.49 µM (active)
CC(NS(=O)(=O)c1ccc(Cl)cc1)C(=O)Nc1ccc2c(c1)OCCO2 (stereo not given) | 0.952% (inactive) | 
COc1ccc(NC(=O)COC(=O)c2n[nH]c3ccccc23)c(OC)c1 | -1.44% (inactive) | 
O=c1c2ccccc2ccc2ccc(P(=O)(O)O)cc12 | 2.5% (inactive) | 
Cc1ccccc1CN1CCC(CNC(=O)c2cc3ccc4cccnc4c3[nH]2)CC1 | -4.76% (inactive) | 
Cc1nn(CC(=O)Nc2ccc3c(c2)OCO3)c(C)c1[N+](=O)[O-] | 6.2% (inactive) | 
COC(=O)C1=C(c2ccccc2)c2ccccc2S(=O)(=O)N1CC(=O)Nc1ccccc1C(F)(F)F | -1.53% (inactive) | 
O=C(CN1CCCCC1)Nc1ccccc1C(=O)NC1CC1 | -9.75% (inactive) | 
C/C(Cc1ccccc1)=N\NC(=O)CNC(=O)c1ccc2c(c1)OCCO2 | -18% (inactive) | 
O=C(/C=C/c1cccs1)c1cc(Cl)ccc1OC(=O)N1CCOCC1 | -0.486% (inactive) | 
Cc1ccc(C)c2c1cc(C)c1nnc(SCC(=O)Nc3cccc(C(=O)O)c3)n12 | 1.26% (inactive) | 
COc1ccc(N(CCC(=O)NCCc2ccccc2)S(=O)(=O)c2ccc(C)cc2C)cc1 | -19.9% (inactive) | 
CCCNC(=O)C1CCC(Cn2c(=O)c3sccc3n(Cc3ccccc3F)c2=O)CC1 (stereo not given) | -0.991% (inactive) | 
CN(Cc1ccco1)S(=O)(=O)c1nnc(NC(=O)c2ccccc2)s1 |  | inactive and 23.9 µM (active)
O=C(CCc1nc(CN2CCN(S(=O)(=O)c3ccc(F)cc3)CC2)no1)N1CCCCC1 | -0.23% (inactive) | 
Cc1nnc(N/N=C/c2ccccn2)[nH]c1=O | -4.55% (inactive) | 
O=C(CN1C2=NCCN2c2ccccc21)c1cccs1 | 5.98% (inactive) | 
CCc1ccc(-c2nnn(Cc3nn[nH]n3)n2)cc1 |  | 26.9 µM (active)
CCOC(=O)N/N=C/c1cccnc1 | 6.17% (inactive) | 

Structure (SMILES) | activity change, negative = inhibition | Potency
Cc1ccc(C)c(S(=O)(=O)c2nnn3c2nc(N2CCOCC2)c2sccc23)c1 | -0.222% (inactive) | 
Cc1ccc(CNC(=O)CC(NC(=O)c2ccccc2)c2ccccc2)cc1 (stereo not given) | 6.17% (inactive) | 
CCOC(=O)c1cc2c(=O)n3ccccc3nc2n(Cc2ccco2)c1=NC(=O)c1ccc(F)cc1 | -0.239% (inactive) | 
Cc1ccc(S(=O)(=O)NCCc2nnc3ccc(SCc4cccnc4)nn23)cc1 | -0.515% (inactive) | 
O=C(Nc1ccccc1Cl)Nc1cccc2cccnc12 |  | 12 µM (active)
Cc1ccc(C(=O)Nc2nnc(-c3ccncc3)s2)o1 | -0.508% [at 2.3 µM] (inactive) | 
NC(=O)CSc1nc2c(oc3ccccc32)c(=O)n1Cc1ccccc1 | 1.23% (inactive) | 
O=C(COC(=O)c1ccc2ncsc2c1)Nc1ccc(Cl)cc1 | -0.692% (inactive) | 
COC(=O)[C@H](Cc1ccccc1)NC(=O)Nc1ccc(OC)cc1 | -2.85% (inactive) | 
CCc1cccc(CC)c1NC(=O)Cn1c(=O)c(-c2cc(C)ccc2NC(C)=O)nc2ccccc21 | 3.12% (inactive) | 
CCCN1CCN(CCCNC(=O)c2cnn(-c3ccc(C)cc3)c2-n2cccc2)CC1 | 1.38% (inactive) | 
CCOCCCNC(=O)c1c(NC(=O)c2nc(SC)ncc2Cl)sc2c1CCCC2 | -1.87% (inactive) | 
COc1ccc(C2CC(c3cccs3)=NN2c2ccc(F)cc2)cc1OC (stereo not given) | -19.9% (inactive) | 
O=C(c1cn(-c2ccccc2)nc1-c1cccnc1)N1CCN(S(=O)(=O)c2ccccc2F)CC1 | -17.1% (inactive) | 
Cc1ccc(S(=O)(=O)c2nnn3c2nc(N2CCN(c4ccccc4F)CC2)c2cc(Cl)ccc23)cc1C | 3.15% (inactive) | 
Cc1c(-c2cccc(NC(=O)C(C)(C)C)c2)nc2ncccn12 | -5.1% (inactive) | 
Cc1nnc(NC(=O)C(c2ccccc2)c2ccccc2)s1 | -1.25% (inactive) | 
CCc1ccc(-c2nn(-c3ccccc3C)cc2C(=O)N2CCN(C3CCS(=O)(=O)C3)CC2)cc1 (stereo not given) | 2.23% (inactive) | 
C#CCOc1ccc(C2CC(=O)Nc3c2c(C)nn3-c2nc(C)cc(C)n2)cc1 (stereo not given) | -14% (inactive) | 
O=C(Nc1ccn(Cc2ccccc2)n1)c1cccc(F)c1 |  | 4.78 µM (active)
CC(C)CNC(=S)Nc1ccc(F)cc1 | 4.61% (inactive) | 
Cc1ccc(SCCC(=O)NC(C(C)C)C(C)C)cc1 | 0.134% (inactive) | 
O=C(CCc1nnc2ccc(NCc3ccco3)nn12)Nc1cc(F)ccc1F | -1.74% (inactive) | 
CC(=O)Nc1ccc(NC(=O)C(NS(=O)(=O)c2ccc3c(c2)OCCO3)C(C)C)cc1 (stereo not given) | 2.54% (inactive) | 
Cn1c(NC(=O)c2ccccc2)nc2ccccc21 |  | 6.75 µM (active)
O=C(c1ccccc1)N1N=C(c2ccccc2O)CC1c1ccc(Br)cc1 (stereo not given) | -0.906% (inactive) | 
Cc1ccnc(Nc2nc3ccccc3s2)n1 |  | 1.9 µM (active)
